# Results published in the supplement of paper PMC4466140.
# What was measured:
# Assay in all cases: SPOT peptide array binding signal intensity (averaged, normalized) (arbitrary units (background-subtracted, floor 0; scale differs between SH3 domains)); higher = stronger binding of the SH3 domain to the peptide
# [1] = biological target: CaNbp2
# Outline: (§1)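 GST-fused SH3 domains, from four yeast species, were produced in E. coli BL21(DE3) and captured on glutathione Sepharose. Membranes of cellulose carrying synthetic 15-mer peptides, in which cysteines had been replaced by serines, were exposed to each domain at 10 μg/ml overnight at 4°C in TBS-based blocking buffer. After anti-GST antibody, an HRP anti-mouse secondary and luminol, spots were imaged and quantified using Genespotter. Binding signal is normalized and background-subtracted spot intensity, averaged over replicates, in arbitrary units that differ between domains.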
# [2] = biological target: CaRvs167
# Outline: as §1
# [3] = biological target: CaRvs167-3
# Outline: as §1
# [4] = biological target: CaSho1
# Outline: as §1
# [5] = biological target: CaSla1-D1-D2
# Outline: as §1
# [6] = biological target: CaSla1-D3
# Outline: as §1
# [7] = biological target: ScAbp1
# Outline: as §1
# [8] = biological target: ScBbc1
# Outline: as §1
# [9] = biological target: ScBem1-D1
# Outline: as §1
# [10] = biological target: ScBzz1-D1
# Outline: as §1
# [11] = biological target: ScBzz1-D2
# Outline: as §1
# [12] = biological target: ScCyk3
# Outline: as §1
# [13] = biological target: ScFus1
# Outline: as §1
# [14] = biological target: ScHof1
# Outline: as §1
# [15] = biological target: ScHse1
# Outline: as §1
# [16] = biological target: ScLsb1
# Outline: as §1
# [17] = biological target: ScLsb2
# Outline: as §1
# [18] = biological target: ScLsb3
# Outline: as §1
# [19] = biological target: ScLsb4
# Outline: as §1
# [20] = biological target: ScMyo3
# Outline: as §1
# [21] = biological target: ScMyo5
# Outline: as §1
# [22] = biological target: ScNbp2
# Outline: as §1
# [23] = biological target: ScPex13
# Outline: as §1
# [24] = biological target: ScRvs167
# Outline: as §1
# [25] = biological target: ScSho1
# Outline: as §1
# [26] = biological target: ScSla1-D1-D2
# Outline: as §1
# [27] = biological target: ScSla1-D3
# Outline: as §1
# [28] = biological target: SpAbp1-D1
# Outline: as §1
# [29] = biological target: SpBbc1
# Outline: as §1
# [30] = biological target: SpBzz1-D1
# Outline: as §1
# [31] = biological target: SpBzz1-D2
# Outline: as §1
# [32] = biological target: SpCyk3
# Outline: as §1
# [33] = biological target: SpHof1
# Outline: as §1
# [34] = biological target: SpHof1-2
# Outline: as §1
# [35] = biological target: SpHof1-3
# Outline: as §1
# [36] = biological target: SpHse1
# Outline: as §1
# [37] = biological target: SpLsb1
# Outline: as §1
# [38] = biological target: SpLsb4
# Outline: as §1
# [39] = biological target: SpMyo1
# Outline: as §1
# [40] = biological target: SpNbp2
# Outline: as §1
# [41] = biological target: SpPex13
# Outline: as §1
# [42] = biological target: SpRvs167
# Outline: as §1
# [43] = biological target: SpSla1-D1-D2
# Outline: as §1
# [44] = biological target: SpSla1-D3
# Outline: as §1
# [45] = biological target: AgAbp1
# Outline: as §1
# [46] = biological target: AgBbc1
# Outline: as §1
# [47] = biological target: AgBem1-D1
# Outline: as §1
# [48] = biological target: AgBzz1-D1
# Outline: as §1
# [49] = biological target: AgBzz1-D2
# Outline: as §1
# [50] = biological target: AgCyk3
# Outline: as §1
# [51] = biological target: AgFus1
# Outline: as §1
# [52] = biological target: AgHof1
# Outline: as §1
# [53] = biological target: AgHse1
# Outline: as §1
# [54] = biological target: AgLsb1
# Outline: as §1
# [55] = biological target: AgLsb4
# Outline: as §1
# [56] = biological target: AgMyo5
# Outline: as §1
# [57] = biological target: AgNbp2
# Outline: as §1
# [58] = biological target: AgRvs167
# Outline: as §1
# [59] = biological target: AgSho1
# Outline: as §1
# [60] = biological target: AgSla1-D1-D2
# Outline: as §1
# [61] = biological target: AgSla1-D3
# Outline: as §1
# [62] = biological target: CaAbp1-D1
# Outline: as §1
# [63] = biological target: CaAbp1-D2
# Outline: as §1
# [64] = biological target: CaBbc1
# Outline: as §1
# [65] = biological target: CaBem1-D1
# Outline: as §1
# [66] = biological target: CaBzz1-D1
# Outline: as §1
# [67] = biological target: CaBzz1-D2
# Outline: as §1
# [68] = biological target: CaCyk3
# Outline: as §1
# [69] = biological target: CaFus1
# Outline: as §1
# [70] = biological target: CaHof1
# Outline: as §1
# [71] = biological target: CaHse1
# Outline: as §1
# [72] = biological target: CaLsb1
# Outline: as §1
# [73] = biological target: CaLsb4
# Outline: as §1
# [74] = biological target: CaMyo5
# Outline: as §1
binder,measurement,setting,value
VPPVPLPFGIPPFPM,SPOT peptide array binding signal intensity,[1],88.5
same,SPOT peptide array binding signal intensity,[2],1.33
same,SPOT peptide array binding signal intensity,[3],2.5
same,SPOT peptide array binding signal intensity,[4],25
same,SPOT peptide array binding signal intensity,[5],34
same,SPOT peptide array binding signal intensity,[6],25.8
same,SPOT peptide array binding signal intensity,[7],≤ 0
same,SPOT peptide array binding signal intensity,[8],≤ 0
same,SPOT peptide array binding signal intensity,[9],1
same,SPOT peptide array binding signal intensity,[10],≤ 0
same,SPOT peptide array binding signal intensity,[11],2.5
same,SPOT peptide array binding signal intensity,[12],2.5
same,SPOT peptide array binding signal intensity,[13],≤ 0
same,SPOT peptide array binding signal intensity,[14],144
same,SPOT peptide array binding signal intensity,[15],47
same,SPOT peptide array binding signal intensity,[16],0.75
same,SPOT peptide array binding signal intensity,[17],≤ 0
same,SPOT peptide array binding signal intensity,[18],6.5
same,SPOT peptide array binding signal intensity,[19],≤ 0
same,SPOT peptide array binding signal intensity,[20],867
same,SPOT peptide array binding signal intensity,[21],308
same,SPOT peptide array binding signal intensity,[22],23
same,SPOT peptide array binding signal intensity,[23],772
same,SPOT peptide array binding signal intensity,[24],0.333
same,SPOT peptide array binding signal intensity,[25],41
same,SPOT peptide array binding signal intensity,[26],≤ 0
same,SPOT peptide array binding signal intensity,[27],7.5
same,SPOT peptide array binding signal intensity,[28],2
same,SPOT peptide array binding signal intensity,[29],1.5
same,SPOT peptide array binding signal intensity,[30],236
same,SPOT peptide array binding signal intensity,[31],1.5
same,SPOT peptide array binding signal intensity,[32],1
same,SPOT peptide array binding signal intensity,[33],4
same,SPOT peptide array binding signal intensity,[34],9.5
same,SPOT peptide array binding signal intensity,[35],7
same,SPOT peptide array binding signal intensity,[36],70.8
same,SPOT peptide array binding signal intensity,[37],≤ 0
same,SPOT peptide array binding signal intensity,[38],51.5
same,SPOT peptide array binding signal intensity,[39],775
same,SPOT peptide array binding signal intensity,[40],7
same,SPOT peptide array binding signal intensity,[41],9.5
same,SPOT peptide array binding signal intensity,[42],24.5
same,SPOT peptide array binding signal intensity,[43],3
same,SPOT peptide array binding signal intensity,[44],6
PSTMDFPKLPSFQNS,SPOT peptide array binding signal intensity,[45],3
same,SPOT peptide array binding signal intensity,[46],10.5
same,SPOT peptide array binding signal intensity,[47],88.5
same,SPOT peptide array binding signal intensity,[48],13
same,SPOT peptide array binding signal intensity,[49],≤ 0
same,SPOT peptide array binding signal intensity,[50],≤ 0
same,SPOT peptide array binding signal intensity,[51],347
same,SPOT peptide array binding signal intensity,[52],63.2
same,SPOT peptide array binding signal intensity,[53],198
same,SPOT peptide array binding signal intensity,[54],0.5
same,SPOT peptide array binding signal intensity,[55],6
same,SPOT peptide array binding signal intensity,[56],13.5
same,SPOT peptide array binding signal intensity,[57],179
same,SPOT peptide array binding signal intensity,[58],3.5
same,SPOT peptide array binding signal intensity,[59],376
same,SPOT peptide array binding signal intensity,[60],≤ 0
same,SPOT peptide array binding signal intensity,[61],0.5
same,SPOT peptide array binding signal intensity,[62],0.5
same,SPOT peptide array binding signal intensity,[63],43.5
same,SPOT peptide array binding signal intensity,[64],34.5
same,SPOT peptide array binding signal intensity,[65],54
same,SPOT peptide array binding signal intensity,[66],85
same,SPOT peptide array binding signal intensity,[67],57.5
same,SPOT peptide array binding signal intensity,[68],8
same,SPOT peptide array binding signal intensity,[69],1020
same,SPOT peptide array binding signal intensity,[70],1
same,SPOT peptide array binding signal intensity,[71],156
same,SPOT peptide array binding signal intensity,[72],0.5
same,SPOT peptide array binding signal intensity,[73],390
same,SPOT peptide array binding signal intensity,[74],95.5
same,SPOT peptide array binding signal intensity,[1],340
same,SPOT peptide array binding signal intensity,[2],33.3
same,SPOT peptide array binding signal intensity,[3],6.5
same,SPOT peptide array binding signal intensity,[4],1290
same,SPOT peptide array binding signal intensity,[5],136
same,SPOT peptide array binding signal intensity,[6],157
same,SPOT peptide array binding signal intensity,[7],3
same,SPOT peptide array binding signal intensity,[8],≤ 0
same,SPOT peptide array binding signal intensity,[9],≤ 0
same,SPOT peptide array binding signal intensity,[10],2
same,SPOT peptide array binding signal intensity,[11],10.5
same,SPOT peptide array binding signal intensity,[12],5
same,SPOT peptide array binding signal intensity,[13],414
same,SPOT peptide array binding signal intensity,[14],88.2
same,SPOT peptide array binding signal intensity,[15],130
same,SPOT peptide array binding signal intensity,[16],11
same,SPOT peptide array binding signal intensity,[17],≤ 0
same,SPOT peptide array binding signal intensity,[18],184
same,SPOT peptide array binding signal intensity,[19],140
same,SPOT peptide array binding signal intensity,[20],28.5
same,SPOT peptide array binding signal intensity,[21],10.5
same,SPOT peptide array binding signal intensity,[22],252
same,SPOT peptide array binding signal intensity,[23],221
same,SPOT peptide array binding signal intensity,[24],11.3
same,SPOT peptide array binding signal intensity,[25],528
same,SPOT peptide array binding signal intensity,[26],60
same,SPOT peptide array binding signal intensity,[27],290
same,SPOT peptide array binding signal intensity,[28],≤ 0
same,SPOT peptide array binding signal intensity,[29],≤ 0
same,SPOT peptide array binding signal intensity,[30],205
same,SPOT peptide array binding signal intensity,[31],10.5
same,SPOT peptide array binding signal intensity,[32],1
same,SPOT peptide array binding signal intensity,[33],30.2
same,SPOT peptide array binding signal intensity,[34],72.2
same,SPOT peptide array binding signal intensity,[35],18
same,SPOT peptide array binding signal intensity,[36],289
same,SPOT peptide array binding signal intensity,[37],≤ 0
same,SPOT peptide array binding signal intensity,[38],658
same,SPOT peptide array binding signal intensity,[39],91.5
same,SPOT peptide array binding signal intensity,[40],130
same,SPOT peptide array binding signal intensity,[41],38
same,SPOT peptide array binding signal intensity,[42],59
same,SPOT peptide array binding signal intensity,[43],4
same,SPOT peptide array binding signal intensity,[44],133
